PABP FP inh: PABP-poly(A) binding inhibition; P11940; PABP-poly(A) RNA binding, fluorescence polarization; calls only at 35 µM; 290,000 compounds, 1% hits; AID 2014;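 also: calls also rest on retests at 20 µM and on dose response follow-up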
Target sequence (P11940 whole entry, looked up): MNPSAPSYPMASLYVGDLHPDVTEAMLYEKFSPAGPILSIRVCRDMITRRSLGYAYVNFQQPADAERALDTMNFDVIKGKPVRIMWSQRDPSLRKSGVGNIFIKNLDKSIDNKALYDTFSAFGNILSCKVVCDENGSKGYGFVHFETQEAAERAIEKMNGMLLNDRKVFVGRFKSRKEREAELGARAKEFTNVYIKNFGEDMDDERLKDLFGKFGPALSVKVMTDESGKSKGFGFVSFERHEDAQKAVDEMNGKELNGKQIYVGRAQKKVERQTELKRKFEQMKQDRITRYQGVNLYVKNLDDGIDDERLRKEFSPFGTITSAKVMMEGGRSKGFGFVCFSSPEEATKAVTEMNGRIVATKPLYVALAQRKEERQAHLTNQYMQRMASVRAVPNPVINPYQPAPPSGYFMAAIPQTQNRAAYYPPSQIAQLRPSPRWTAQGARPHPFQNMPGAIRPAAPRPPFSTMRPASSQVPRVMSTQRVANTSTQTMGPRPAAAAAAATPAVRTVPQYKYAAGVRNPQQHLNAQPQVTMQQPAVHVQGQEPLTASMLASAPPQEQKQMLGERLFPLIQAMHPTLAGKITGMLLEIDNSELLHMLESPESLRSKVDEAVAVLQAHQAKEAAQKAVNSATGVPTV
MLLE-PAM2 inh: blocks PAM2 peptide binding to the PABP1 MLLE domain | P11940 | GST-MLLE / FITC-PAM2 fluorescence polarization | inhibition, % at 20 µM | 360,000 compounds, 0.36% hits | AID 588489; in the data active = inhibition above about 35%, passing the limit was not always enough;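 also: plate controls were DMSO wells with GST-MLLE for no effect and wells lacking GST-MLLE protein for full effect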
PHOSPHO1 block: PHOSPHO1 (human) inhibition | Q8TCT1 | recombinant PHOSPHO1, absorbance phosphatase assay | inhibition, % at 13.3 µM | 290,000 compounds, 1.1% hits | AID 1565; in the data active = inhibition above about 60%
eIF4H FP inh: inhibitors of RNA binding by human eIF4H; AID 2012; 290,000 compounds, 0.94% hits; inhibition, % at 35 µM; Q15056; eIF4H fluorescence polarization binding assay;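 also: calls also rest on retests at 20 µM and on dose response follow-up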
HMGR II inh: inhibitors of class II HMG-CoA reductase from Enterococcus faecalis. inhibition, % at 10 µM. purified E. faecalis HMGR, NADPH absorbance 340 nm kinetic. 190,000 compounds, 0.41% hits;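 active = inhibition above a set limit, the median over all tested compounds plus 3 SD, cut at about 9.5% in these data; inconclusive = no clear call, values can overlap the other calls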;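 also: enzyme runs in reverse so mevalonate oxidation gives rising NADPH absorbance; 0% = complete reaction with DMSO and 100% = background rate lacking mevalonate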
* = called active by the depositor. This is a sample that favours compounds with a hit; in the whole collection about 2.4% have one here. Unless noted, no rule for the calls is given here.

What do the screens show for `Cc1ccc2nc3sc(C(=O)N4CCOCC4)c(N)c3cc2c1`?
PABP FP inh: inactive; MLLE-PAM2 inh: 16; PHOSPHO1 block: 86*; eIF4H FP inh: 0; HMGR II inh: 0

What do the screens show for `O=C(COC(=O)c1cncc(Br)c1)NCc1ccccc1Cl`?
PABP FP inh: active; MLLE-PAM2 inh: -6; PHOSPHO1 block: -2; eIF4H FP inh: 11; HMGR II inh: -7

How did CC(C)CCC(O)(CCC(C)C)C(=O)NNc1ccccc1 do in these assays?
PABP FP inh: inactive; MLLE-PAM2 inh: 9; PHOSPHO1 block: 1; eIF4H FP inh: 5; HMGR II inh: 4

Results for CCOc1ccccc1NC(=O)Cn1nnc(C(=O)NCc2ccco2)c1N ?
PABP FP inh: inactive; MLLE-PAM2 inh: 8; PHOSPHO1 block: -34; eIF4H FP inh: 1; HMGR II inh: 1

How did O=C(NCC1CCCO1)C(c1cccs1)N(Cc1cccs1)C(=O)Cn1nnc(-c2cccs2)n1 (stereo not given) do in these assays?
PABP FP inh: inactive; MLLE-PAM2 inh: 6; PHOSPHO1 block: 6; eIF4H FP inh: -1; HMGR II inh: 16*

How did CS(=O)(=O)Nc1ccc(C2=NN(S(=O)(=O)c3ccc(F)cc3)C(c3ccco3)C2)cc1 (stereo not given) do in these assays?
PABP FP inh: inactive; MLLE-PAM2 inh: -30; PHOSPHO1 block: -23; eIF4H FP inh: active; HMGR II inh: 0

Results for Cn1nc(C(C)(C)C)cc1C(=O)N1CCCC(c2cc(C(=O)Nc3ccccc3Cl)no2)C1 (stereo not given) ?
MLLE-PAM2 inh: -13

How did Cc1cc(C)cc(N2C(=O)CSC2c2ccccn2)c1 (stereo not given) do in these assays?
PABP FP inh: inactive; MLLE-PAM2 inh: 2; PHOSPHO1 block: -22; eIF4H FP inh: -9; HMGR II inh: -3

How did CCC(Sc1ccc2nnc(-c3cccnc3)n2n1)C(=O)OC (stereo not given) do in these assays?
PABP FP inh: inactive; MLLE-PAM2 inh: -3; PHOSPHO1 block: 16; eIF4H FP inh: -3; HMGR II inh: 9.6*

How did O=C1C(Cl)=C(Nc2ccccc2)C(=O)c2ccccc21 do in these assays?
PABP FP inh: inactive; MLLE-PAM2 inh: -1; PHOSPHO1 block: -9; eIF4H FP inh: 11; HMGR II inh: 1

Results for COc1cc(CCC(=O)Nc2ccc(Br)c(C(F)(F)F)c2)cc(OC)c1OC ?
PABP FP inh: active; MLLE-PAM2 inh: 1; PHOSPHO1 block: 6; eIF4H FP inh: active; HMGR II inh: -2

What do the screens show for `Cc1ccccc1OCCC(=O)NNC(=O)c1ccccc1F`?
MLLE-PAM2 inh: 6

Results for O=Cc1c(Cl)[nH]c(=O)n1-c1ccccc1 ?
PABP FP inh: active; MLLE-PAM2 inh: 5; PHOSPHO1 block: 16; eIF4H FP inh: 4; HMGR II inh: -5

How did COc1ccc(Cc2noc(-c3ccccc3)n2)cc1OC do in these assays?
PABP FP inh: inactive; MLLE-PAM2 inh: -2; PHOSPHO1 block: 13; eIF4H FP inh: 5; HMGR II inh: 15*

Results for CCN(CC)C(=S)Nc1ccc(OC)cc1 ?
PABP FP inh: active; MLLE-PAM2 inh: -31; PHOSPHO1 block: -5; eIF4H FP inh: active; HMGR II inh: 0

How did O=C(c1ccc(COc2ccccc2[N+](=O)[O-])o1)N1CCCCC1 do in these assays?
PABP FP inh: inactive; MLLE-PAM2 inh: 0; PHOSPHO1 block: 18; eIF4H FP inh: -4; HMGR II inh: -6

Results for COc1ccc(Cc2c3cc(OC)c(OC)cc3cc[n+]2C)cc1OC ?
PABP FP inh: inactive; MLLE-PAM2 inh: -81; PHOSPHO1 block: 13; eIF4H FP inh: -6

What do the screens show for `COc1ccc(CCn2c(=N)c(C(=O)NCc3ccco3)cc3c(=O)n4ccccc4nc32)cc1OC`?
MLLE-PAM2 inh: -2

What do the screens show for `COc1ccc(NC(=S)NC(=O)/C=C/c2ccc(F)cc2)cc1`?
PABP FP inh: inactive; MLLE-PAM2 inh: 26; PHOSPHO1 block: 31; eIF4H FP inh: -7

Results for CCc1cc(CNC(=O)c2ccc(OC)c(OC3CCN(C(C)C)CC3)c2)on1 ?
PABP FP inh: inactive; MLLE-PAM2 inh: 7; PHOSPHO1 block: 46; eIF4H FP inh: 4

Results for Cc1cc(C)n2nc(C(=O)OCC(=O)c3cc(C)n(C)c3C)nc2n1 ?
PABP FP inh: inactive; MLLE-PAM2 inh: 8; PHOSPHO1 block: 39; eIF4H FP inh: 62*; HMGR II inh: -2

Results for COC(=O)c1cc(CNC(=O)c2ccc(N3CCCC3)c([N+](=O)[O-])c2)ccc1OC ?
PABP FP inh: active; MLLE-PAM2 inh: 4; PHOSPHO1 block: 19; eIF4H FP inh: 22

How did Cc1ccc(NS(=O)(=O)c2cc3[nH]c(=O)c(=O)[nH]c3cc2C)c(C)c1 do in these assays?
PABP FP inh: inactive; MLLE-PAM2 inh: -18; PHOSPHO1 block: 12; eIF4H FP inh: -10

Results for COC(=O)[C@@H](Cc1c[nH]c2ccccc12)NC(=O)CNC(=O)c1ccccc1OC ?
PABP FP inh: inactive; MLLE-PAM2 inh: -5; PHOSPHO1 block: 24; eIF4H FP inh: -7

How did NNc1nc2sc3c(c2c(=O)[nH]1)CCc1ccccc1-3 do in these assays?
PABP FP inh: active; MLLE-PAM2 inh: -16; PHOSPHO1 block: 3; eIF4H FP inh: 101*; HMGR II inh: 3

Results for COc1ccc(C(=O)COC(=O)c2cc(=O)[nH]c3ccccc23)c(OC)c1 ?
MLLE-PAM2 inh: -9

What do the screens show for `O=C(O)c1ccc2c(c1)C(=O)N(CCc1ccccc1)C2=O`?
PABP FP inh: inactive; MLLE-PAM2 inh: -10; PHOSPHO1 block: 14; eIF4H FP inh: 5

What do the screens show for `CCOC(=O)c1cc2c(ccn2C)n1CC(=O)N(Cc1ccccc1)c1ccccc1`?
PABP FP inh: inactive; MLLE-PAM2 inh: 41*; PHOSPHO1 block: -5; eIF4H FP inh: 12; HMGR II inh: 0

Results for N#C/C(=C/c1ccco1)C(N)=S ?
PABP FP inh: active; MLLE-PAM2 inh: 15; PHOSPHO1 block: -1; eIF4H FP inh: 57*

How did O=C(CNC(=O)c1ccccc1)Nc1cccc(C(F)(F)F)c1 do in these assays?
PABP FP inh: inactive; MLLE-PAM2 inh: -3; PHOSPHO1 block: 1; eIF4H FP inh: 0; HMGR II inh: -4

Results for CCc1ccc(CNC(=O)c2ccc(OC3CCN(C(=O)COC)CC3)cc2)nc1 ?
PABP FP inh: inactive; MLLE-PAM2 inh: 8; PHOSPHO1 block: 42; eIF4H FP inh: 5

Results for Cc1ccc(/C=C/C(=O)NCc2ccco2)o1 ?
PABP FP inh: active; PHOSPHO1 block: 0; eIF4H FP inh: inconclusive; HMGR II inh: 6

How did O=S(=O)([N-]c1nc2ccccc2nc1-[n+]1ccc(CCCc2ccccc2)cc1)c1cccs1 do in these assays?
PABP FP inh: active; MLLE-PAM2 inh: 29; PHOSPHO1 block: 24; eIF4H FP inh: 116*

Results for O=C(N/N=C/c1ccc(OCc2ccccc2)cc1)c1ccncc1 ?
PABP FP inh: inactive; MLLE-PAM2 inh: 5; PHOSPHO1 block: 20; eIF4H FP inh: 6; HMGR II inh: 2

How did O=C(COc1ccc(-c2ccccc2)cc1)N1CCN(C(=O)c2cccs2)CC1 do in these assays?
PABP FP inh: inactive; MLLE-PAM2 inh: -5; PHOSPHO1 block: 6; eIF4H FP inh: 4; HMGR II inh: -4

How did O=C(CCNC(=O)c1ccco1)Nc1ccc(Cl)cc1F do in these assays?
PABP FP inh: inactive; MLLE-PAM2 inh: -10; PHOSPHO1 block: 19; eIF4H FP inh: -2

Screening data deposited in PubChem BioAssay by several laboratories.
